# From PubChem BioAssay AID1942 (Johns Hopkins Ion Channel Center, 2009)
# About 580 (24%) of roughly 2,400 compounds were called active. A selection follows. A number with no mark means an inactive call.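 How the source made its calls: active means activity change at or above the mean plus 3 SD of buffer wells without dofetilide, per plate; inactive means the rest.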
# Target: Potassium voltage-gated channel subfamily KQT member 2 (Rattus norvegicus) (UniProt O88943)
# Test: KCNQ2 potentiation in CHO cells – cell-based, FluxOR thallium flux, counter-screen for hERG block protector project, confirmation (AID 1942);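 further: normalized value minus buffer-control mean plus three SD of buffer wells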
# Settings: FluxOR thallium flux fluorescence, at 10 µM, stronger effect = higher value
# Chain of Potassium voltage-gated channel subfamily KQT member 2 (Rattus norvegicus) (O88943 whole entry, looked up): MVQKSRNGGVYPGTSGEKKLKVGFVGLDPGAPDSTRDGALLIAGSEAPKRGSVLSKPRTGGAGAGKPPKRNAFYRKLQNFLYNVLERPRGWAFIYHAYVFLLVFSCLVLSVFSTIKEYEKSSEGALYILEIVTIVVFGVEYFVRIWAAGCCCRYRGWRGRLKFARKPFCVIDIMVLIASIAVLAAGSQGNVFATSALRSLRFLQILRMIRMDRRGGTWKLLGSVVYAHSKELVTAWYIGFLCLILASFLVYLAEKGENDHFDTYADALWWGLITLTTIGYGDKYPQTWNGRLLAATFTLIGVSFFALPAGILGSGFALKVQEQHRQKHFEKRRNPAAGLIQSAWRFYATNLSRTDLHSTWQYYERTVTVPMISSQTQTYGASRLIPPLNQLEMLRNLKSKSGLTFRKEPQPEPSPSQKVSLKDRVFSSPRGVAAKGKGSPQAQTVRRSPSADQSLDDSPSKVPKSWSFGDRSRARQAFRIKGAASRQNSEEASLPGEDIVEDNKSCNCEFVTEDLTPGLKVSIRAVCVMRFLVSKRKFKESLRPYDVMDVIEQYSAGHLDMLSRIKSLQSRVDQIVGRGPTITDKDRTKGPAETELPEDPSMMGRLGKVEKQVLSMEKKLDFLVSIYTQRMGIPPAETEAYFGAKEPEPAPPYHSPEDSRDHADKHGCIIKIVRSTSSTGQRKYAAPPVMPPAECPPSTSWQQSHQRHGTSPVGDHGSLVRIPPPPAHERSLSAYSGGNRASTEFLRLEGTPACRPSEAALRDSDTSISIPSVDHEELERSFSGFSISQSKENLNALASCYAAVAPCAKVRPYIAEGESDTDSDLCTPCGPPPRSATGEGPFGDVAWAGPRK
row,Structure (SMILES),"activity change, less the hit threshold"
1,CN(C)c1oc(-c2ccccc2)nc1C#N,-16.2%
2,CCOC(=O)c1c(NC(=S)NC)sc2c1CC(C)(C)SC2,97.7% (active)
3,CCN(CC)C(=O)CN1C(=O)C2CC=C(Cl)CC2C1=O (stereo not drawn),-12.3%
4,CC(/C=C1\SC(=S)N(NS(=O)(=O)c2ccccc2)C1=O)=C\c1ccccc1,18.1% (active)
5,O=c1oc2ccccc2c(Cl)c1CN1CCCCC1,8.6% (active)
6,COc1ccc(OC)c(NC(=S)NC(=O)c2ccc(Br)o2)c1,-6.9%
7,O=C(CCC(=O)N1CCN(S(=O)(=O)c2ccccc2)CC1)c1cccs1,-13.6%
8,Cc1cc(C)cc(N(C(=O)c2cc3ccccc3oc2=O)C2C=CS(=O)(=O)C2)c1 (stereo not drawn),-12.7%
9,CCOC(=O)CN1N=C(/C=C/c2ccc(OC)cc2)CCC1=O,-17.3%
10,COc1ccc(CCNC(=O)c2cc3ccccc3oc2=O)cc1,-29%
11,Cc1cccc(NC(=S)NC(=O)c2cc(-c3ccccc3)nc3ccccc23)c1,-14.7%
12,O=C(/C=C/Nc1ccc(F)cc1)c1ccco1,-17.3%
13,Cc1cc(C)c(Cn2c3ccccc3c3cnn(CC(=O)NCc4ccccn4)c(=O)c32)c(C)c1,-12.3%
14,O=C(CSc1nc(-c2ccccc2)nc2ccc(F)cc12)Nc1cccc(C(=O)O)c1,-4.9%
15,Cc1ccc(NC(=O)C2C3CCC(O3)C2C(=O)O)cc1C (stereo not drawn),-2.7%
16,COc1cc(/C=N/Nc2nc(N3CCCC3)nc(N3CCCC3)n2)ccc1OCc1ccccc1F,-23.8%
17,Cc1ccc(/C=N/N2C(=O)c3ccccc3NC2c2ccc(C)cc2)cc1 (stereo not drawn),-15.6%
18,O=C1CC(O)(C(F)(F)F)Oc2c1ccc1ccccc21 (stereo not drawn),28.3% (active)
19,CCN(CCCn1c(=S)[nH]c2ncccc2c1=O)c1ccccc1,10.4% (active)
20,CN1CCN(c2nnc(-c3cccs3)c3ccccc23)CC1,-26.6%
21,Oc1c(Br)cc(Br)cc1C=Nc1cccc2ncccc12,30.9% (active)
22,COc1ccccc1C(=O)NNC(=S)NC(=O)c1sc2ccccc2c1Cl,19.7% (active)
23,COc1cc2c(cc1OC)CN(C(=O)c1ccc3nc[nH]c3c1)CC2,-2.1%
24,O=C(NC(=S)N1CCCC(C(F)(F)F)C1)c1ccc(F)cc1 (stereo not drawn),24.6% (active)

row,Structure (SMILES),"activity change, less the hit threshold"
1,CCOC(=O)C1=C(O)/C(=C/c2ccc(OCC(=O)O)c(OC)c2)SC1=Nc1ccc(OCC)cc1,-27.2%
2,COc1ccc(C2CC(c3ccc(Cl)cc3Cl)Nc3nc(N)nn32)cc1OC (stereo not drawn),-21.7%
3,CCSc1nc2c(c(=O)[nH]1)C(c1ccc(C)cc1)C1=C(CCCC1=O)N2 (stereo not drawn),-8.9%
4,CCCCC1C2=C(CCCC2=O)OC2=C1C(=O)CCC2,-25.6%
5,c1ccc2oc(-c3ccn[nH]3)cc2c1,-0.3%
6,O=c1c2ccccc2nc(-c2cccc(Cl)c2)n1O,28.8% (active)
7,Cc1cccc(C(=O)NC(=S)NNC(=O)c2ccc(Cl)cc2)c1,-29%
8,COc1ccc(S(=O)(=O)Nc2cccc(-n3cnnn3)c2)cc1,-11.2%
9,C=CCNC(=S)Nc1nc2c(cc1C(=O)OCC)CCCC2,1.1% (active)
10,O=C(O)c1cc(-c2cccc([N+](=O)[O-])c2)n[nH]1,-19.6%
11,CCc1nc2sc3c(c2c(=S)[nH]1)CC(C)(C)OC3,-13.3%
12,COc1cccc(NC(=O)c2nn(-c3ccc(OC)cc3OC)c(=O)c3ccccc23)c1,-13.8%
13,C/C(=N\NC(=O)c1ccc(NS(=O)(=O)c2cccs2)cc1)c1ccc2c(c1)OCO2,-25.3%
14,CCC(C)NC(=O)c1c(-c2cc(Cl)c(OC)c(Cl)c2)noc1C (stereo not drawn),-12.6%
15,Cn1c(=O)c(Sc2ccccc2)c(O)c2ccccc21,-8.1%
16,CCOc1ccccc1CNC(=O)CNC(=O)c1cccs1,-20.9%
17,Cc1ccc(C2c3c(-c4ccccc4O)n[nH]c3C(=O)N2Cc2ccncc2)cc1 (stereo not drawn),-18.8%
18,O=C(OCc1ccccc1)/C(=C/c1cccc([N+](=O)[O-])c1)NC(=O)c1ccco1,-19.1%
19,O=C(Nc1ccc(-c2csc(Nc3cccc(C(F)(F)F)c3)n2)cc1)c1ccccc1,-23.8%
20,CC/C(=N\NC(=S)Nc1cccc(C)c1)c1ccccc1,-13%
21,Cc1ccc(NS(=O)(=O)c2cn(C)c(=O)n(C)c2=O)c(C)c1,-0.5%
22,Cc1occc1C(=O)Nc1cccc([N+](=O)[O-])c1,-10.3%
23,O=C(NC(=S)NCc1ccc(-c2nc3ccccc3s2)cc1)c1ccco1,-16%
24,Cc1cc(=S)nc(-c2ccccn2)[nH]1,-4.4%
